Data on nine compounds can be found in PubChem BioAssay (NCI).

Compounds without any hit were thinned out: in the full panel of roughly 83,000, 20% have a hit.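 How to read the values: 0–100, growth inhibition (40 = 60% inhibited); 0, no net growth; -100 to 0, cell death (-40 = 40% of starting cells died; -100 = all dead).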 Unmarked numbers belong to inactive results. Calls of active or inactive are those of the source. How the source made its calls: active means growth percent below 10; inactive means the rest.

What all share (assay): NCI-60 one-dose screen, 48 h (100 = growth as untreated, 0 = no growth, -100 = all killed)
The test system of one experiment is DU-145 prostate. Conditions: 10 µM unless noted.
For the next experiment, the system named is MALME-3M melanoma. Conditions: 10 µM unless noted.
The subject of the next experiment is MDA-MB-231 breast. Conditions: 10 µM unless noted.
The subject of the next experiment is RXF 393 renal. The following applies: 10 µM unless noted.
In the next experiment the test system is SF-268 CNS. The following applies: 10 µM unless noted.
The next experiment has as its system SF-295 CNS. The following applies: 10 µM unless noted.
A further experiment concerns SF-539 CNS. Conditions: 10 µM unless noted.
For a further experiment, the system named is UACC-257 melanoma. The following applies: 10 µM unless noted.
Another experiment has as its system M14 melanoma. Conditions: 10 µM unless noted.
Another experiment has as its system HCT-15 colon. Conditions: 10 µM unless noted.
A further experiment relates to HT29 colon. Conditions: 10 µM unless noted.
The test system of a further experiment is SNB-75 CNS. Conditions: 10 µM unless noted.
Another experiment relates to SNB-19 CNS. The following applies: 10 µM unless noted.
For the next experiment, the system named is U251 CNS. Conditions: 10 µM unless noted.
For a further experiment, the system named is PC-3 prostate. The following applies: 10 µM unless noted.
The subject of a further experiment is UACC-62 melanoma. The following applies: 10 µM unless noted.
Another experiment deals with LOX IMVI melanoma. Conditions: 10 µM.
A further experiment relates to SK-MEL-28 melanoma. Conditions: 10 µM unless noted.

Regarding `N#Cc1c(NCc2ccccc2)n[nH]c1Nc1ccccc1`, the growth was 92.7% with DU-145 prostate; 21.9% in the experiment on MALME-3M melanoma; 66.3% in the experiment on MDA-MB-231 breast; 60.7% in the experiment on RXF 393 renal; 54.8% in the experiment on SF-268 CNS; 49.5% with SF-295 CNS. Also, the growth with SF-539 CNS is 75.9%; in the experiment with UACC-257 melanoma, 50.9%; in the experiment on M14 melanoma it was 41.1%; with HCT-15 colon, 42.4%; in the experiment with HT29 colon, 84.3%; in the experiment with SNB-75 CNS it was 57.4%. Besides, the growth in the experiment on SNB-19 CNS was 54.8%; with U251 CNS it was 45.9%; in the experiment with PC-3 prostate, 40.1%; with UACC-62 melanoma, 64.9%; in the experiment with LOX IMVI melanoma it was 58.4%; with SK-MEL-28 melanoma it was 79.1%.
As for `Cc1cc(N=C2NC(=O)CS2)n[nH]1`, the growth with DU-145 prostate was 119%; in the experiment with MALME-3M melanoma, 94.8%; with MDA-MB-231 breast, 104%; in the experiment on RXF 393 renal it was 128%; with SF-268 CNS, 95.8%; in the experiment on SF-295 CNS, 101%. Moreover, the growth was 97.6% in the experiment with SF-539 CNS; 118% in the experiment with UACC-257 melanoma; 96.5% in the experiment on M14 melanoma; 104% in the experiment on HCT-15 colon; 114% in the experiment on HT29 colon; 107% in the experiment on SNB-75 CNS. Besides, the growth with SNB-19 CNS was 103%; with U251 CNS it was 110%; in the experiment with PC-3 prostate, 100%; in the experiment on UACC-62 melanoma it was 93.5%; in the experiment with LOX IMVI melanoma, 94.6%; in the experiment with SK-MEL-28 melanoma, 108%.
On to `COc1ccc(C(=O)/C=C/c2cccc(Cl)c2Cl)cc1S(N)(=O)=O`, for which the growth with DU-145 prostate was -76.3% (active); in the experiment with MALME-3M melanoma, 23.1%; with MDA-MB-231 breast, 1.88% (active); in the experiment with RXF 393 renal, -71% (active); in the experiment with SF-268 CNS it was 18%; in the experiment with SF-295 CNS, -38.1% (active). Moreover, the growth in the experiment with SF-539 CNS is -75.5% (active); in the experiment with UACC-257 melanoma, 34.8%; in the experiment on M14 melanoma it was -76.9% (active); in the experiment with HCT-15 colon, -69.4% (active); in the experiment on HT29 colon, -6.28% (active); in the experiment on SNB-75 CNS, 15.2%. Moreover, the growth with SNB-19 CNS is 6.23% (active); with U251 CNS it was -96.3% (active); with PC-3 prostate it was 5% (active); in the experiment on LOX IMVI melanoma it was -78.9% (active); in the experiment with SK-MEL-28 melanoma, -19.1% (active).
On to `COc1ccc(C(=O)/C=C/c2cccnc2)cc1S(N)(=O)=O`, for which the growth in the experiment with DU-145 prostate was 22%; in the experiment on MALME-3M melanoma it was 77.5%; in the experiment on MDA-MB-231 breast it was 60.5%; in the experiment with RXF 393 renal, 54.1%; in the experiment on SF-268 CNS, 44.4%; in the experiment with SF-295 CNS, 38.9%. Besides, the growth with SF-539 CNS was 3.62% (active); in the experiment on UACC-257 melanoma it was 72.1%; in the experiment with M14 melanoma it was 66.2%; with HCT-15 colon, 4.61% (active); in the experiment with HT29 colon it was 24%; in the experiment with SNB-75 CNS it was 64.2%. For the same compound, the growth in the experiment on SNB-19 CNS is 45.4%; in the experiment with U251 CNS, 11.2%; in the experiment with PC-3 prostate it was 78.4%; in the experiment on LOX IMVI melanoma it was -15.3% (active); with SK-MEL-28 melanoma it was 65.7%.
Take `COc1ccc(C(=O)/C=C/c2cccc(Cl)c2)cc1S(N)(=O)=O`: the growth with DU-145 prostate was -40.6% (active); in the experiment with MALME-3M melanoma it was 27.6%; in the experiment with MDA-MB-231 breast, -4.13% (active); in the experiment on RXF 393 renal, -65.8% (active); with SF-268 CNS, 7.86% (active); in the experiment on SF-295 CNS it was -88.8% (active). Moreover, the growth in the experiment with SF-539 CNS is -80.6% (active); in the experiment with UACC-257 melanoma, -29.6% (active); in the experiment with M14 melanoma, -10.5% (active); in the experiment on HCT-15 colon, -89.9% (active); with HT29 colon, 0.678% (active); in the experiment on SNB-75 CNS, 29.5%. The growth in the experiment on SNB-19 CNS is 0.182% (active); with U251 CNS, -97.1% (active); with PC-3 prostate it was 31.7%; in the experiment with LOX IMVI melanoma it was -87.4% (active); in the experiment on SK-MEL-28 melanoma, -25.7% (active).
As for `O=C1C(=Nc2ccc(F)c(Cl)c2)c2cccc3cccc1c23`, the growth in the experiment with DU-145 prostate is 80.3%; in the experiment on MALME-3M melanoma, 49.8%; in the experiment with MDA-MB-231 breast, 59.6%; with RXF 393 renal, 107%; in the experiment with SF-268 CNS it was 68.6%; in the experiment on SF-295 CNS it was 47.3%. Besides, the growth was 26.8% in the experiment with SF-539 CNS; 49% in the experiment with UACC-257 melanoma; 63.2% in the experiment with M14 melanoma; 8.52% (active) with HCT-15 colon; 5.96% (active) in the experiment on HT29 colon; 66.5% in the experiment on SNB-75 CNS. In addition, the growth with SNB-19 CNS was 71.2%; with U251 CNS it was 24.7%; in the experiment with PC-3 prostate, 77.9%; in the experiment on LOX IMVI melanoma, 46.9%; in the experiment on SK-MEL-28 melanoma it was 57.9%.
For the compound `CCN1CCN(Cc2ccc(C(=O)Nc3cccc(C#Cc4cccc5[nH]nc(N)c45)c3)cc2C(F)(F)F)CC1`, the growth was -41.8% (active) in the experiment with DU-145 prostate; -76.2% (active) in the experiment with MALME-3M melanoma; -90.8% (active) with MDA-MB-231 breast; -87.6% (active) in the experiment with RXF 393 renal; -61.6% (active) in the experiment with SF-268 CNS; -87.1% (active) in the experiment on SF-295 CNS. For the same compound, the growth in the experiment on SF-539 CNS was -97.4% (active); in the experiment with UACC-257 melanoma, -89.3% (active); in the experiment on M14 melanoma, -95.2% (active); in the experiment on HCT-15 colon, -87.6% (active); in the experiment on HT29 colon, -10.5% (active); in the experiment with SNB-75 CNS it was -62% (active). In addition, the growth is -88.7% (active) in the experiment with SNB-19 CNS; -94.6% (active) with U251 CNS; -14% (active) with PC-3 prostate; -74.7% (active) in the experiment with UACC-62 melanoma; -92.6% (active) with LOX IMVI melanoma; -95% (active) in the experiment with SK-MEL-28 melanoma.
In the case of `CC(=O)NNc1ccc2nnc(-c3ccccc3)n2n1`, the growth in the experiment with DU-145 prostate was 103%; in the experiment on MALME-3M melanoma, 98.5%; in the experiment with MDA-MB-231 breast, 106%; in the experiment with RXF 393 renal it was 101%; with SF-268 CNS, 95%; in the experiment with SF-295 CNS it was 104%. The growth was 103% in the experiment with SF-539 CNS; 109% with UACC-257 melanoma; 98.8% with M14 melanoma; 103% with HCT-15 colon; 129% in the experiment on HT29 colon; 90.3% with SNB-75 CNS. For the same compound, the growth in the experiment on SNB-19 CNS was 97.3%; in the experiment on U251 CNS it was 101%; in the experiment with PC-3 prostate it was 107%; with UACC-62 melanoma, 98.6%; in the experiment with LOX IMVI melanoma, 99.3%; in the experiment on SK-MEL-28 melanoma, 107%.
In the case of `COc1ccc(C(=O)/C=C/c2ccc3ccccc3c2)cc1S(N)(=O)=O`, the growth was -9.03% (active) in the experiment on DU-145 prostate; 18.1% in the experiment with MALME-3M melanoma; 6.01% (active) in the experiment on MDA-MB-231 breast; -60.2% (active) in the experiment on RXF 393 renal; 12.8% in the experiment on SF-268 CNS; -80.5% (active) with SF-295 CNS. The growth in the experiment on SF-539 CNS is -87.9% (active); in the experiment with UACC-257 melanoma it was -48.4% (active); with M14 melanoma, -78.5% (active); in the experiment with HCT-15 colon it was -87.1% (active); in the experiment on HT29 colon, -26.5% (active); with SNB-75 CNS, -15.5% (active). The growth was -49.6% (active) with SNB-19 CNS; -96.3% (active) in the experiment on U251 CNS; -11.9% (active) in the experiment on PC-3 prostate; -55.6% (active) in the experiment with UACC-62 melanoma; -89.1% (active) with LOX IMVI melanoma; -41.5% (active) in the experiment with SK-MEL-28 melanoma.
